# Sampled rows, rich in hits. Any-hit rate of the full collection: about 6.3%.
# tim10-1 inh = tim10-1 yeast growth inhibition; S. cerevisiae tim10-1 ts strain growth, BacTiter-Glo, 24 h; 2.2% of 330,000 active; inhibition, % at 20 µM;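 active = inhibition of at least 40%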;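 note: mutant grown at 25 °C; 0% = DMSO wells with yeast and 100% = wells holding no yeast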
# MPTP inh = blocks calcium-induced mitochondrial swelling | isolated mouse mitochondria, Ca2+ swelling absorbance, 30 min | inhibition, % at 10 µM | AID 602449 | 1.4% of 360,000 active;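 active = inhibition of 50% or more, scaled per plate between neutral and stimulator controls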;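 note: 0% = DMSO wells given calcium and 100% = 1 mM EGTA wells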
# Mdm2 MdmX PPI = human Mdm2/MdmX binding inhibition; inhibition, % at 8 µM; SaOS-2 split-luciferase Mdm2/MdmX complementation, luminescence; AID 485346; 3% of 330,000 active; O15151+Q00987;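 active = inhibition of at least 50% at 8 µM in the primary screen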
# Target sequence (O15151 whole entry, looked up): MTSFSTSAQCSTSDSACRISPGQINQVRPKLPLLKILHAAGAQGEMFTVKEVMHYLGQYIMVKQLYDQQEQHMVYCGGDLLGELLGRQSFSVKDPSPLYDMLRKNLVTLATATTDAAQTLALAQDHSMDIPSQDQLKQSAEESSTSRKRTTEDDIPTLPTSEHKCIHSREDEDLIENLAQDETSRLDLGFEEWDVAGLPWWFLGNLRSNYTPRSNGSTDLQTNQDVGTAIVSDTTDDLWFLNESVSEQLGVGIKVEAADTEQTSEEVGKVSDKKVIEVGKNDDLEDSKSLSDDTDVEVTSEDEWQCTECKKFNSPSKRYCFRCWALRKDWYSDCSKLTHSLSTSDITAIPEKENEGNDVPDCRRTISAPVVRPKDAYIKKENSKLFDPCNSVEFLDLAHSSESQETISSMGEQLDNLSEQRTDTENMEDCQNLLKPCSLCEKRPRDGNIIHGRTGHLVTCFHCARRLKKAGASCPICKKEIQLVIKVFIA
# Target sequence (Q00987 whole entry, looked up): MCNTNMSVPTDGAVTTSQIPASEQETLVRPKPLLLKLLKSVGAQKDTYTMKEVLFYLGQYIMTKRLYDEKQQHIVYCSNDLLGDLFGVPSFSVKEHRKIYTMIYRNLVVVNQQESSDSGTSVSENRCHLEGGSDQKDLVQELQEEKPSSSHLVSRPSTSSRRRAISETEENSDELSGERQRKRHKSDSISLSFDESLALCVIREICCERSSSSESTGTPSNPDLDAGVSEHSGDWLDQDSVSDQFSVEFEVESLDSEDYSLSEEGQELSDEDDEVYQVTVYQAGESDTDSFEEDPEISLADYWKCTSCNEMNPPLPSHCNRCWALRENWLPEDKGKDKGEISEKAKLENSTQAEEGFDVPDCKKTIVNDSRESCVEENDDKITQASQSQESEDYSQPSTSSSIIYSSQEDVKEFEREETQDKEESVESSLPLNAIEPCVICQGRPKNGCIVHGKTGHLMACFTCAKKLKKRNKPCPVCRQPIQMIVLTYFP
# tim23-1 inh = inhibits growth of tim23-1 mutant yeast; S. cerevisiae tim23-1 growth, BacTiter-Glo luminescence, 24 h; 1.3% of 330,000 active; AID 463212; inhibition, % at 20 µM;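 active = growth inhibition of the mutant yeast at or above 50%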;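 note: temperature-sensitive mutant grown at 25 °C; plate controls were DMSO-treated mutant yeast for no effect and medium wells lacking yeast for full effect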
# TIM10 inh = growth inhibitors of TIM10 yeast strain. S. cerevisiae TIM10 strain growth, BacTiter-Glo luminescence, 24 h. inhibition, % at 10 µM. 1.4% of 330,000 active. AID 463195;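 active = inhibition of 40% or more at the single tested concentration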;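 note: wild-type TIM10 isogenic control strain grown at permissive 25 °C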
# tim10-1 conf = confirmation of tim10-1 mutant yeast growth inhibitors | S. cerevisiae tim10-1 ts strain growth, BacTiter-Glo, 24 h | 56% of 7,400 active | inhibition, % at 20 µM | shares compounds with tim10-1 inh;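 active = inhibition of yeast growth at or above a set limit in either of two repeat tests at 20 µM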;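 note: tim10-1 mutant grown at permissive 25 °C to find synthetic lethal compounds; 0% = DMSO yeast wells and 100% = medium wells without yeast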
# TIM10 conf = confirmation of TIM10 yeast growth inhibitors; AID 463215; shares compounds with TIM10 inh; inhibition, % at 10 µM; 63% of 4,600 active; S. cerevisiae tim10 strain growth, BacTiter-Glo luminescence, 24 h;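 active = inhibition of yeast growth at or above a set limit in either of two replicates at 10 µM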;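 note: this counterscreen used the strain with wild-type TIM10; 0% = yeast with DMSO and 100% = medium wells lacking yeast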
# tim23-1 confirm = confirmation of tim23-1 mutant yeast growth inhibitors; shares compounds with tim23-1 inh; S. cerevisiae tim23-1 growth, BacTiter-Glo luminescence, 24 h; inhibition, % at 20 µM; 83% of 4,400 active;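 active = inhibition above about 39% in either of two replicate wells at 20 µM, limit read from the data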;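 note: temperature-sensitive tim23-1 mutant grown at 25 °C; 0% = DMSO wells with yeast and 100% = medium wells without yeast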
# Mdm2-MdmX conf = confirmation of human Mdm2/MdmX interaction inhibitors. shares compounds with Mdm2 MdmX PPI. Mdm2-MdmX binding, luminescent assay. inhibition, % at 8 µM. 55% of 10,000 active; in the data active = inhibition above about 40%
# Full FLuc ctr = counter-screen for Mdm2/MdmX inhibitors: full-length luciferase | shares compounds with Mdm2 MdmX PPI | SaOS-2 full-length luciferase counterscreen, luminescence | inhibition, % at 8 µM | 77% of 6,200 active;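 active = mean inhibition at 8 µM reaching about 37%, which flags the compound as non-specific, limit read from the data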;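 note: p53-null SaOS-2 cells with luciferase driven by a doxycycline-inducible promoter; compound on cells about two nights before reading with doxycycline added after day one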
# Numbers without * were called inactive; nt = no result shown.
SMILES,tim10-1 inh,MPTP inh,Mdm2 MdmX PPI,tim23-1 inh,TIM10 inh,tim10-1 conf,Mdm2-MdmX conf,Full FLuc ctr,others
COc1cc(OC)cc(-c2nnc(NC(=O)CCS(=O)(=O)c3ccccc3)o2)c1,-6.5,-1.0,42.9,0.0,-5.3,nt,nt,nt,
COc1cc(/C=C/C(=O)CC(=O)/C=C/c2ccc(O)c(OC)c2)ccc1O,40.0,7.2,54.5*,42.5,29.3,38.5*,7.5,nt,
Nc1ccc2c(c1)[nH]c(=O)c1cc(N)ccc12,nt,0.2,nt,nt,nt,nt,nt,nt,
CCC1CCCCN1S(=O)(=O)c1ccc(C(=O)N(CCCN(C)C)c2nc3cc4c(cc3s2)OCO4)cc1 (stereo unspecified),46.4*,1.8,63.0*,34.5,49.6*,34.0*,43.0*,58.5*,TIM10 conf=32.7*
O=C(Cn1nnc(-c2cccs2)n1)N1c2ccccc2Sc2ccc(C(F)(F)F)cc21,3.1,1.9,6.3,20.7,3.7,nt,nt,nt,
COc1ccc(/C=C/C(=O)c2ccc([N+](=O)[O-])o2)cc1OC,91.0*,nt,95.6*,90.1*,95.7*,88.8*,92.8*,56.5*,TIM10 conf=98.2*;tim23-1 confirm=97.2*
COC(=O)N/N=C/c1cn(Cc2ccc(F)cc2)c2ccccc12,14.3,5.0,11.4,20.0,12.1,nt,nt,nt,
CC1=NOC(=O)/C1=C\c1ccc(-c2ccc(Cl)cc2Cl)o1,45.5*,-5.2,63.9*,81.1*,21.1,46.4*,6.0,nt,tim23-1 confirm=51.0*
C(=C\c1ccccc1)/CSc1nnc(-c2ccncc2)n1Cc1ccco1,12.5,0.3,17.8,33.2,26.7,nt,nt,nt,
Cn1cccc1/C=C1\Cc2ccccc2C1=O,-21.1,3.4,-96.0,24.9,13.8,nt,nt,nt,
CC(C)(C)NC(=O)C(c1ccc(C(F)(F)F)cc1)n1c(=O)c(-c2ccco2)nc2ccccc21 (stereo unspecified),nt,1.9,nt,nt,nt,nt,nt,nt,
O=C1C2C(c3ccccc3)CC=CC2[C@H](c2ccc3ccccc3c2)N1Cc1ccccc1 (stereo partly specified),46.5*,0.2,56.9*,7.0,2.7,38.5*,30.5,nt,
COc1ccc(-c2[nH]ncc2-c2ccc3c(c2)OCCO3)c(O)c1,40.4*,0.8,84.1*,46.1,34.8,28.4,90.0*,51.8*,
COc1ccc(-c2noc(CCC(=O)NCCCN3CCN(c4ccc(F)cc4)CC3)n2)cc1,9.8,23.3,12.4,7.0,9.1,nt,nt,nt,
Cc1ccc(Nc2nc(-c3ccc(S(=O)(=O)N4CCCC4)cc3)cs2)cc1C,15.3,4.1,-1.7,5.0,3.8,nt,nt,nt,
CCC(=O)Nc1nnc(Sc2ccc(N(C)C)cc2)s1,25.8,-1.8,15.6,8.6,6.6,nt,nt,nt,
CCCn1c2ccccc2c2cnn(CC(=O)O)c(=O)c21,15.5,-0.6,5.4,-5.5,-5.5,nt,nt,nt,
Cc1cc(C)c(S(=O)(=O)/N=C2\C=C(Nc3ccc(C(=O)O)cc3)C(=O)c3ccccc32)c(C)c1,42.8*,10.1,77.7*,60.1*,24.0,35.0*,67.8*,51.5*,tim23-1 confirm=62.7*
O=c1c2ccccc2oc2ccc(C#CC3(O)CCCCC3)cc12,45.0*,0.0,59.1*,30.1,20.7,35.5*,51.0*,172.9*,
CN1CCN(c2ccccc2NC(=S)NC(=O)c2cc3ccccc3o2)CC1,40.3*,-1.2,91.7*,23.2,97.8*,3.2,17.6,nt,TIM10 conf=-2.7
CCOC(=O)/C=C/C(=O)Nc1ccc(Oc2ccccc2)cc1,49.8*,30.0,56.5*,54.7*,33.5,49.2*,55.3*,24.1,tim23-1 confirm=65.8*
CN(C)CCCN(C(=O)c1ccc2ccccc2c1)c1nc2cc3c(cc2s1)OCO3,50.3*,0.1,76.6*,21.3,46.1*,42.5*,45.9*,60.9*,TIM10 conf=35.0*
COc1ccc(CSC(=S)NNc2ccccc2)cc1,nt,18.4,nt,nt,nt,nt,nt,nt,
CC(C)=NOc1cc(NC(=O)CCl)cc([N+](=O)[O-])c1,51.6*,4.3,94.8*,65.5*,30.6,27.6,69.6*,56.1*,tim23-1 confirm=46.7*
Cc1ncc(CO)c2c1Oc1nc(-c3ccccc3)nc(SCC(=O)N3CCOCC3)c1C2,20.2,-0.7,28.1,8.7,-5.9,nt,nt,nt,
SMILES,tim10-1 inh,MPTP inh,Mdm2 MdmX PPI,tim23-1 inh,TIM10 inh,tim10-1 conf,Mdm2-MdmX conf,Full FLuc ctr,others
C[C@H](NC(=O)OC(C)(C)C)c1nnc(SCC(=O)Nc2cccc(Cl)c2)o1,17.1,-0.1,21.7,4.7,2.7,nt,nt,nt,
O=C(NC1CCCC1)C(c1ccc(F)cc1)N(Cc1ccc(F)cc1)C(=O)c1ccn[nH]1 (stereo unspecified),17.0,1.0,-11.8,26.4,21.3,nt,nt,nt,
Cc1ccc(C(=O)O/N=C(\N)Cc2cccs2)c(Cl)c1,69.3*,-1.0,100.4*,91.3*,85.1*,63.0*,23.9,nt,TIM10 conf=86.3*;tim23-1 confirm=86.7*
CCc1ccc(S(=O)(=O)/N=C2\C=C(Nc3ccc(O)cc3)C(=O)c3ccccc32)cc1,64.2*,8.0,100.3*,42.6,61.2*,69.7*,96.6*,2.1,TIM10 conf=92.7*
CCCCn1c(N)c(N(CC)C(=O)c2cccs2)c(=O)[nH]c1=O,4.1,-0.3,6.9,6.7,-0.6,nt,nt,nt,
S=C(Nc1ccccn1)NC1CCCCC1,40.0,-0.7,-7.8,37.4,9.4,5.8,nt,nt,
COc1ccc([C@H]2C[C@H](O)C[C@@H](CCn3cc(-c4ccccc4)nn3)O2)cc1,nt,-1.3,nt,nt,nt,nt,nt,nt,
Cc1cc(NC(=S)NC(=O)c2ccccc2)ccc1-c1cc2ccccc2oc1=O,9.5,9.1,41.6,5.6,-3.3,nt,nt,nt,
Oc1ccccc1-c1nc(NCc2cccnc2)c2ccccc2n1,49.3*,0.9,70.0*,45.6,27.2,57.0*,49.5*,77.9*,
CC[n+]1c(/C=C/N(C)c2ccccc2)oc2ccc(Cl)cc21,14.1,2.3,29.2,21.9,6.1,nt,nt,nt,
O=C(O)c1ccc(N2C(=O)C3C4c5ccccc5C(Br)(c5ccccc54)C3C2=O)cc1 (stereo unspecified),17.5,3.2,14.2,19.9,-5.7,nt,nt,nt,
Cc1ccnc(NC(=S)N2CCN(c3cccc(C(F)(F)F)c3)CC2)c1,42.7*,0.6,75.3*,39.0,38.8,23.5,77.3*,45.7*,
COc1ccc(CN2C(=O)C(CC(=O)NCc3cccs3)CC(C(=O)N(C(C)C)C(C)C)=C2C)cc1 (stereo unspecified),nt,-0.4,nt,nt,nt,nt,nt,nt,
CCCNC(=O)c1nnsc1S(=O)c1ccc(Cl)cc1 (stereo unspecified),90.6*,-0.1,96.5*,82.2*,82.7*,87.4*,99.8*,1.5,TIM10 conf=95.7*;tim23-1 confirm=91.2*

# Compound activity deposited in PubChem BioAssay by Sanford-Burnham Center for Chemical Genomics.
